Sampled rows, rich in hits. Any-hit rate of the full collection: about 2.1%.
Efa HMGR inh – E. faecalis class II HMG-CoA reductase inhibition; purified E. faecalis HMGR, NADPH absorbance 340 nm kinetic; inhibition, % at 10 µM; 0.41% of 190,000 active;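 active means inhibition above a set limit, the median over all tested compounds plus 3 SD, cut at about 9.5% in these data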;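 further: enzyme runs in reverse so mevalonate oxidation gives rising NADPH absorbance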
GSH fluor – GSH bead compound fluorescence profile | GSH beads flow cytometry, compound fluorescence 488/530 nm; stronger effect = higher value | fluorescence (KMESF) at 10 µM | 0.25% of 190,000 active; in the data active means fluorescence above about 89;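 further: glutathione beads carrying GST-tagged Bcl family fusion proteins plus one bare bead set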
EP2 modulator – modulates human prostaglandin E2 receptor EP2 signaling; EP2-expressing cells, cAMP HTRF FRET, PGE2 co-stimulation; induction, % at 25 µM; 0.83% of 260,000 active;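 active means compounds whose cAMP rise, as percent of the full-agonist control response, exceeds 60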;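 further: rat C6 glioma line stably carrying human EP2 under a CMV promoter; the protocol text gives 20 µM as final concentration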
Target sequence (P43116 whole entry, looked up): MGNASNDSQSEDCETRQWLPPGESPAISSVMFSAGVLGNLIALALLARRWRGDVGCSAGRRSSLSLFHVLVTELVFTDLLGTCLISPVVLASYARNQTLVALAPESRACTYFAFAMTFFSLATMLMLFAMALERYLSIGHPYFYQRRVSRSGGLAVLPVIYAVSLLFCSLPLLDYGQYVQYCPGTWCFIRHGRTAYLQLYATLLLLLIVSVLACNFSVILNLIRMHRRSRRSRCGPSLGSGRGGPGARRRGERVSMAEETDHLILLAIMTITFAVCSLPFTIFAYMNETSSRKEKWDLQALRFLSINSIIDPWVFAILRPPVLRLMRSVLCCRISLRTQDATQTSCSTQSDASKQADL
EP2 antag – EP2 receptor (human) inhibition; P43116; C6 glioma cells expressing human EP2, cAMP TR-FRET; cells stimulated with saturating PGE2; inhibition, % at 25 µM; 0.52% of 260,000 active; AID 1422;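 active means percent inhibition above 40 after rounding to a whole number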;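 further: rat C6 glioma host cells with rolipram phosphodiesterase inhibitor present; the protocol text gives 20 µM as final concentration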
Avidin fluor – avidin bead compound fluorescence profile; Avidin beads, compound fluorescence 488/530 nm, flow cytometry; stronger effect = higher value; fluorescence (KMESF) at 10 µM; 0.38% of 220,000 active; AID 1775; in the data active means fluorescence above about 47
Of the large screens only hits and unclear results are named; the others gave an inactive call.

O=C(O)c1ccc2c(=O)[nH]c(CN3CCOCC3)nc2c1	Avidin fluor 62 (no result: EP2 antag)
O=C(c1ccc(Br)s1)N1CCC[C@H]1[C@H](O)c1nccs1	none (no result: Efa HMGR inh, GSH fluor, EP2 antag, Avidin fluor)
Oc1c(Br)cc(Br)cc1CN(Cc1cc(Br)cc(Br)c1O)C1CCCCC1	EP2 antag 40 (no result: Efa HMGR inh, GSH fluor, Avidin fluor)
C[N+](C)(C)/N=C/c1ccc(O)c(O)c1	none (no result: Efa HMGR inh, GSH fluor, Avidin fluor)
CCc1nnc(NC(=O)CSc2nc3cc(C)c(C)cc3cc2CC)s1	EP2 modulator 69 (no result: Efa HMGR inh, GSH fluor, Avidin fluor)
Cc1ccc(Cl)cc1NC(=O)COC(=O)C1CC1	none
Cc1cc2cc(CN(Cc3nnnn3CC3CCCO3)C3CCCCC3)c(=O)[nH]c2cc1C (stereo unspecified)	none (no result: Efa HMGR inh, GSH fluor, Avidin fluor)
Cc1sc2ncn(CC(=O)NCCCC(=O)N3CCN(c4ncccn4)CC3)c(=O)c2c1C	Avidin fluor 52
CCOC(=O)CSc1nc2c(C)c(C)ccc2cc1C	EP2 modulator 88 (no result: Efa HMGR inh, GSH fluor, Avidin fluor)
Cc1cc[n+](-c2nc3ccccc3nc2C(=C=[N-])C#N)cc1	none
Cc1ccc(NC(=O)c2ccnc(C(C)(C)C)c2)cc1	none
Cc1ccccc1NC(=O)c1oc2ccccc2c1C	none (no result: Efa HMGR inh, GSH fluor, Avidin fluor)
Cn1cc(/C(Cc2ccccc2)=N\O)c2ccccc21	EP2 modulator 64
Cc1nc(C)c(C(=O)N2CCC[C@H](Cn3cc(C(=O)NCc4ccccc4F)nn3)C2)o1	none (no result: Efa HMGR inh, GSH fluor, Avidin fluor)
CN(C)CCC[C@@H]1c2ccccc2Oc2ccc(C(F)(F)F)cc21	EP2 antag 58.5 (no result: Efa HMGR inh, GSH fluor, Avidin fluor)
COc1ccc(Cl)cc1S(=O)(=O)n1cnc2ccccc21	Avidin fluor 62
CCC(c1nnnn1CC1CCCO1)N(Cc1cc2cc3c(cc2[nH]c1=O)OCCO3)C1CCCC1 (stereo unspecified)	none (no result: Efa HMGR inh, GSH fluor, Avidin fluor)
Cc1nn(C(C)C(=O)N2CCN(c3ccccn3)CC2)c(=O)c2cc3occc3n12 (stereo unspecified)	Avidin fluor 47
CCOCCCNCc1c(Cl)cccc1Cl	Avidin fluor 60
CCCN(CCC)C1CC(=O)N(Cc2ccccc2)C1=O (stereo unspecified)	Avidin fluor 58
Cc1cc(C(=O)NC2CCCc3ccccc32)no1 (stereo unspecified)	Avidin fluor 47
COc1ccccc1C(NC(=O)C(OC)c1ccccc1)c1nccn1C (stereo unspecified)	none (no result: Efa HMGR inh, GSH fluor, EP2 antag, Avidin fluor)
O=C(CN1CCC(n2cnc3cccnc32)CC1)Nc1ccccc1Cl	none (no result: Efa HMGR inh, GSH fluor, Avidin fluor)
Cc1cc(C(=O)NCCCN(C)C)c2ccccc2n1	none
O=C(NCCCN1CCCC1)C1CCN(C(=O)c2cc3sccc3n2Cc2ccc(F)cc2)CC1	Avidin fluor 193
COc1ccccc1NC(=O)CSc1nc2ccccc2n1CC(=O)N1CC(C)CC(C)C1 (stereo unspecified)	none (no result: Efa HMGR inh, GSH fluor, Avidin fluor)
O=C(Nc1nc(-c2ccccc2)cs1)NC1CCCCC1	Efa HMGR inh 11
N#Cc1nc(COc2ccccc2)oc1NCCN1CCOCC1	none
Cc1ccc(NC(=O)/C(=C/c2cccc(Br)c2)NC(=O)c2ccco2)cc1	none
Cc1nc(N2CCC(C)CC2)c2nnn(Cc3ccccc3)c2n1	GSH fluor 89
Cc1ccccc1C(=O)Nc1ccc(N2CCN(S(C)(=O)=O)CC2)cc1	none (no result: Efa HMGR inh, GSH fluor, Avidin fluor)
Oc1ccc(Nc2nc(-c3ccc(O)c(O)c3)cs2)cc1	none (no result: Efa HMGR inh, GSH fluor, Avidin fluor)
COc1ccc(NC(=O)CSc2nnc(-c3ccncc3)n2C)cc1	none
C/C(CCN1CCCCc2nc(C)c(C)cc21)=N\O[C@H](C)c1cn([C@H](CO)Cc2ccccc2)nn1	Efa HMGR inh 12 (no result: EP2 antag)
COc1ccccc1NC(=O)N(CCO)Cc1cc2cc3c(cc2[nH]c1=O)OCCO3	none (no result: Efa HMGR inh, GSH fluor, Avidin fluor)
N#Cc1nc(COc2ccc(-c3ccccc3)cc2)oc1NCCCN1CCOCC1	Avidin fluor 233
Cn1c2c(c(=O)n(C)c1=O)C(CC(=O)O)C(=O)N2 (stereo unspecified)	none (no result: Efa HMGR inh, GSH fluor, Avidin fluor)
COC(=O)C1=CN(C2CC2)C=C(C(=O)OC)C1c1ccc(C(=O)OC)cc1	EP2 modulator 61.0
COc1ccc(N2CCN(c3nc4ccccc4n3CC(=O)c3ccccc3)CC2)cc1	Avidin fluor 76
Cc1cccc(NC(=O)Cn2cc(C#N)c3ccccc32)c1C	none (no result: Efa HMGR inh, GSH fluor, Avidin fluor)
CNC(=S)NCCc1ccccc1	none (no result: Efa HMGR inh, GSH fluor)
C=CCNC(=O)c1ccc(Cn2c(=S)[nH]c3cc4c(cc3c2=O)OCO4)cc1	Avidin fluor 47
CCOC(=O)c1oc2ccccc2c1CSc1nnc(-c2ccco2)o1	none
CCOc1ccc(-n2c(SCC(=O)NC3CCCCC3)nc3ccccc3c2=O)cc1	none (no result: Efa HMGR inh, GSH fluor, Avidin fluor)
CC(C)Cn1c(=O)[nH]c(=O)c2c(C(F)(F)F)cc(-c3ccccc3)nc21	EP2 modulator 65.7 (no result: Efa HMGR inh, GSH fluor, Avidin fluor)
CCOc1ccccc1OCCCC(=O)N1CCN(S(=O)(=O)c2ccc(C)cc2)CC1	GSH fluor 256
O=C(CSc1nnc(CNC(=O)c2ccco2)o1)Nc1ccccc1	Avidin fluor 59
Cn1c(=O)c2c(nc(NCCNc3nc4c(c(=O)n(C)c(=O)n4C)n3C)n2C)n(C)c1=O	EP2 antag 45 (no result: Efa HMGR inh, GSH fluor, Avidin fluor)
CCOC(=O)CSc1nc2c(C)cccc2cc1CC	EP2 modulator 73 (no result: Efa HMGR inh, GSH fluor, Avidin fluor)
COc1ccccc1NC(=O)c1cc2cc(Br)cc(Br)c2oc1=O	none (no result: Efa HMGR inh, GSH fluor, Avidin fluor)
CCC1Oc2ccc(C)cc2N(CC(=O)N(Cc2ccco2)Cc2cccc(OC)c2OC)C1=O (stereo unspecified)	none (no result: Efa HMGR inh, GSH fluor, Avidin fluor)
CCOC(=O)C1=C(C)N(C)C(c2ccccc2)(C(F)(F)F)NC1=O (stereo unspecified)	EP2 antag 43 (no result: Efa HMGR inh, GSH fluor, Avidin fluor)
CCCC(c1nnnn1Cc1ccc(F)cc1)N(Cc1cc2ccc(C)cc2[nH]c1=O)C1CCCC1 (stereo unspecified)	none (no result: Efa HMGR inh, GSH fluor, Avidin fluor)
O=C1c2cccc3c(O)ccc(c23)C(=O)N1Cc1ccccc1	GSH fluor 162, Avidin fluor 81
O=C1/C(=C/c2cccs2)Sc2ccccc21	Efa HMGR inh 11
COC(=O)C1N[C@@H]([C@@H](NC(=O)COc2ccccc2)C(=O)NCc2ccccc2)SC1(C)C (stereo partly specified)	none (no result: Efa HMGR inh, GSH fluor, EP2 modulator, Avidin fluor)
Cc1cccc(C(=O)N2CCC(=O)N(C(COCc3ccccc3)Cc3ccccc3)CC2)c1 (stereo unspecified)	Efa HMGR inh 15.5
CCCC1=NN(C(=O)OC(C)(C)C)C(O)(C(F)(F)F)C1 (stereo unspecified)	none (no result: Efa HMGR inh, GSH fluor, Avidin fluor)
C[N+](C)(C)c1cc2c(nn1)Nc1ccccc1S2	EP2 antag 48.8 (no result: Efa HMGR inh, GSH fluor, Avidin fluor)
O=C(OCc1ccc(Cl)c(Cl)c1)c1cnccn1	GSH fluor 270
CCOc1ccc2cc(C#N)c(SCC(=O)Nc3nnc(CC)s3)nc2c1	EP2 modulator 73 (no result: Efa HMGR inh, GSH fluor, Avidin fluor)
O=S(=O)(O)[C@@H](c1ccccc1)[C@@H](O)c1ccccc1	none (no result: Efa HMGR inh, GSH fluor, Avidin fluor)
Cc1cc(N2CCOCC2)ccc1/C=C\[N+](=O)[O-]	EP2 antag 57
CC1=NN(c2ccc(C)cc2C)C(=O)C1C(c1ccccc1)C1C(=O)N(c2ccc(C)cc2C)N=C1C (stereo unspecified)	Efa HMGR inh 9.6
N#C/C(=C\c1cccs1)C(=O)c1ccccc1Cl	EP2 antag 113 (no result: Efa HMGR inh, GSH fluor)
O=C(NNc1nc2c(c(=O)[nH]1)C1(CCCCC1)Cc1ccccc1-2)c1ccccc1	none (no result: Efa HMGR inh, GSH fluor, Avidin fluor)
OCCNc1cnc2ccccc2n1	none
COC(=O)C1=C(C)OC(N)=C(C#N)C1c1cc(C)sc1C (stereo unspecified)	GSH fluor 273
CC(C)Cc1cc(C(=O)N2CCCC(c3ncncc3-c3ccncc3)C2)no1 (stereo unspecified)	none (no result: Efa HMGR inh, GSH fluor, EP2 antag, Avidin fluor)
COC(=O)CCCCCN1C(=O)/C(=C/c2ccc(OC)cc2)SC1=S	none (no result: Efa HMGR inh, GSH fluor, Avidin fluor)
COc1ccc(-c2nnn(CCC#N)n2)cc1OC	none (no result: Efa HMGR inh, GSH fluor, Avidin fluor)
OCCNC(=S)NCCc1ccccc1	none
COC(=O)[C@H](Cc1ccccc1)NC(=O)O[C@@H]1C(=O)c2cc(Br)ccc2O[C@H]1c1cccc(OC)c1	Efa HMGR inh 11 (no result: EP2 antag)
